Experimental findings from PubChem BioAssay AID624151 (Broad Institute, 2012) are described below.

Out of some 28,000 compounds screened, about 410 (1.5%) were called active. The sample holds actives, similar compounds and a random draw of the others, so the mix is not that of the screen. Cut-off read from the data, not from the text of the source: active = activation above about 52%; inconclusive = no clear call, values can overlap the other calls; inactive = below that.

The assay can be described thus: mutant p53 pathway re-activators, primary screen, cell-based, SW480, luciferase, single point, HTS (AID 624151). The settings on record: SW480 PUMA-promoter luciferase, p53 mutant reactivation; at 9.98 µM; active compounds read high.
Regarding `CN(c1ccc(C(=O)NCc2ccccn2)cc1)S(C)(=O)=O`, the activation was 5.75% (inactive).

As to `O=C(CS(=O)(=O)Cc1ccccc1)Nc1cccnc1`, the activation is -13.2% (inactive).

Take `Cc1cccc(NC(=O)CSc2nnc3c4ccccc4nc(-c4ccccc4)n23)c1`: the activation was 13.8% (inactive).

With `Cc1cc([N+](=O)[O-])nn1CC(=O)NC(C)C`, the activation was -1.03% (inactive).

On to `CCCC#Cc1ccc2c(c1)O[C@@H](CN(C)CC1CC1)[C@@H](C)CN([C@H](C)CO)S2(=O)=O`, for which the activation was 1.22% (inactive).

For `CCn1c(SCC(=O)Nc2ccc3c(c2)OCCO3)nnc1-c1ccncc1`, the activation was -4.36% (inactive).

Consider `CN(CC(=O)Nc1ccccc1C#N)S(=O)(=O)c1ccc2ccccc2c1`, for which the activation was 0.461% (inactive).

Consider `O=C(CC(C(=O)O)N1CCNCC1)Nc1cccc(Cl)c1` (stereo unspecified), for which the activation was 13.8% (inactive).

As for `C[C@@H]1CN([C@H](C)CO)C(=O)c2cc(C#Cc3cccnc3)cnc2O[C@@H]1CN(C)Cc1ccc(F)cc1`, the activation is 5.15% (inactive).

On to `Cc1ccc(N(CC(O)CN2C(=O)NC(C)(C)C2=O)S(=O)(=O)c2ccccc2)cc1` (stereo unspecified), for which the activation is 22.6% (inactive).

For the molecule `Cc1ccc2nc(-c3ccncc3)cc(C(=O)NCc3ccccn3)c2c1`, the activation is -3.82% (inactive).

As for `CCOc1ccc(Cl)cc1S(=O)(=O)NC1CC(C)(C)NC(C)(C)C1`, the activation is 2.34% (inactive).

In the case of `Cc1ccc(NC(=O)COc2ccccc2C)c([N+](=O)[O-])c1`, the activation is 109% (active).

`O=C(NCc1ccccn1)C(=O)Nc1cccc(Cl)c1Cl`: the activation was 63.9% (active).

Consider `C[C@@H]1CN([C@@H](C)CO)S(=O)(=O)c2ccc(-c3cccc(C#N)c3)cc2O[C@@H]1CN(C)Cc1cccc(F)c1`, for which the activation is -25.7% (inactive).

As to `COc1ccccc1NC(=O)CN(c1ccc(Br)c(C)c1)S(C)(=O)=O`, the activation is 7.45% (inactive).

For `COc1ccc(OC)c(S(=O)(=O)N(C)CC(=O)Nc2cccc(Cl)c2C)c1`, the activation was -5.43% (inactive).

Turning to `CCn1c2ccccc2c2cc(NS(=O)(=O)c3ccccc3[N+](=O)[O-])ccc21`, the activation was -0.615% (inactive).

As to `O=C(Nc1ccc(-c2nc3ccccc3o2)c(O)c1)c1ncn[nH]1`, the activation is -35% (inactive).

`COc1ccc(NC(=O)COc2cc(C)c(Br)c(C)c2)c([N+](=O)[O-])c1`: the activation was -11.9% (inactive).

For `Cc1cc(C)cc(OCC(=O)Nc2cccc(-c3nnc(-c4ccccc4)o3)c2)c1`, the activation was 90.4% (active).

For `COC(=O)Cc1c(C)nc2nc(COc3ccccc3)[nH]n2c1=O`, the activation is 10.4% (inactive).

Turning to `Cc1ccc(C(=O)Oc2ccc(C(=O)CSc3nc4ccccc4o3)cc2)cc1`, the activation is 45.6% (inactive).

Consider `O=C(CS(=O)(=O)c1ccccc1)Nc1ccc2c(c1)OCCO2`, for which the activation is 61.6% (active).

Turning to `CCOC(=O)c1c(NC(=O)C(C)Oc2ccc3c(C)cc(=O)oc3c2)sc2c1CCC2` (stereo unspecified), the activation is 18.5% (inactive).

Turning to `C[C@@H]1CN([C@@H](C)CO)S(=O)(=O)c2ccc(/C=C/c3ccccc3)cc2O[C@@H]1CN(C)C(=O)Nc1cc(F)ccc1F`, the activation is -25.7% (inactive).

Take `C/C=C/c1cnc2c(c1)C(=O)N([C@@H](C)CO)C[C@H](C)[C@@H](CN(C)C(=O)C1CC1)O2`: the activation is -5.73% (inactive).

`COc1cc(CO)cc(Cl)c1OCc1cccc([N+](=O)[O-])c1`: the activation is 0.353% (inactive).

Consider `O=C(C[C@H]1C[C@@H]2c3cc(NC(=O)c4ccc5c(c4)OCO5)ccc3O[C@@H]2[C@@H](CO)O1)NCCN1CCCCC1`, for which the activation was 13.6% (inactive).

For `COC(=O)c1cc(OC)c(OC)cc1NC(=O)COc1ccccc1Cl`, the activation is 10.4% (inactive).

For `O=C(NCc1ccco1)C1CCCN(S(=O)(=O)c2ccccc2)C1` (stereo unspecified), the activation is -15.8% (inactive).

Take `O=C(CSc1nnc(-c2ccncc2)n1-c1ccc(Cl)cc1)Nc1ccc(C(=O)O)cc1`: the activation is 7.38% (inactive).

For the molecule `O=C(CSc1nnc(-c2ccc(Br)cc2)o1)Nc1ccc2ccccc2c1`, the activation was -20.7% (inactive).

Turning to `N#Cc1cc2c(nc1SCC(=O)Nc1ccccc1C(F)(F)F)CCCCC2`, the activation is 25.5% (inactive).

On to `CC(C)(C)c1ccc(OCC(=O)NCc2ccccn2)c(Br)c1`, for which the activation was 94.5% (active).

Regarding `CCOc1csc2nc(C)cc(C)c12`, the activation is 7.54% (inactive).

Regarding `O=C(CSc1nnc2ccc3ccccc3n12)Nc1ccc2c(c1)OCCO2`, the activation was 64.7% (active).

As to `C/C=C/c1ccc2c(c1)O[C@H](CN(C)Cc1cccc(F)c1)[C@H](C)CN([C@H](C)CO)S2(=O)=O`, the activation was -12.7% (inactive).

For the molecule `CCCC#Cc1cnc2c(c1)C(=O)N([C@H](C)CO)C[C@H](C)[C@H](CN(C)S(=O)(=O)c1cn(C)cn1)O2`, the activation is 5.56% (inactive).

For the molecule `COC(=O)c1cc(OC)c(OC)cc1NC(=O)COc1ccc(Cl)cc1`, the activation was -22.9% (inactive).

In the case of `COc1ccc(NC(=O)C(C)N2c3cccc4cccc(c34)S2(=O)=O)c(OC)c1` (stereo unspecified), the activation was -6.27% (inactive).

Consider `COCC#Cc1ccc2c(c1)O[C@H](CN(C)Cc1ccc3c(c1)OCO3)[C@H](C)CN([C@H](C)CO)S2(=O)=O`, for which the activation is 12.5% (inactive).

As for `COc1ccc(NC(=O)Nc2ccc3c(c2)[C@@H]2C[C@H](CC(=O)N[C@@H](C)c4ccccc4)O[C@@H](CO)[C@@H]2O3)cc1`, the activation is -6.79% (inactive).

On to `COc1ccc(OC(C)C(=O)Nc2cccnc2)cc1` (stereo unspecified), for which the activation is -3.84% (inactive).

With `C[C@@H]1CCCCO[C@H](CN(C)S(C)(=O)=O)[C@@H](C)CN([C@H](C)CO)C(=O)c2cc(NS(=O)(=O)c3ccc(Cl)cc3)ccc2O1`, the activation was 2.27% (inactive).

On to `COc1ccccc1-c1cnc2c(c1)C(=O)N([C@@H](C)CO)C[C@@H](C)[C@@H](CN(C)C(=O)c1cccnc1)O2`, for which the activation is 2.65% (inactive).

As to `Cc1cc2oc(C(=O)Nc3sc4c(c3C(=O)NCc3ccco3)CCC4)c(C)c2cc1C`, the activation was -5.36% (inactive).

Consider `N#Cc1c(NC(=O)CCn2cnc3ccccc3c2=O)sc2c1CCCC2`, for which the activation is 4.75% (inactive).

Consider `C/C=C/c1cnc2c(c1)C(=O)N([C@H](C)CO)C[C@H](C)[C@@H](CN(C)C(=O)c1cccc(F)c1)O2`, for which the activation was 0.956% (inactive).

For `Nc1nnc(SCC(=O)Nc2ccc(F)c(Cl)c2)s1`, the activation was -1.2% (inactive).

In the case of `C[C@@H]1CCCCO[C@@H](CN(C)S(=O)(=O)c2cn(C)cn2)[C@@H](C)CN([C@@H](C)CO)C(=O)c2cc(NC(=O)NC3CCCCC3)ccc2O1`, the activation is 16% (inactive).

With `CCn1c(SCC(=O)O)nc2sc3c(c2c1=O)CC(C)(C)OC3`, the activation is 17.9% (inactive).

As for `Cc1ccc(OCC(=O)Nc2cc(-c3nc4cc(C)c(C)cc4o3)ccc2C)cc1`, the activation is 39.9% (inactive).

As to `CC(Sc1ncn(-c2ccccc2)n1)C(=O)Nc1ccc(Cl)cc1` (stereo unspecified), the activation was 7.31% (inactive).

As to `CC(C(=O)Nc1nccs1)C1SC(=O)NC1=O` (stereo unspecified), the activation was 1.73% (inactive).

Regarding `O=C(COc1ccc2c(=O)c(-c3ccccc3)coc2c1)Nc1ccc(F)cc1`, the activation was 5.8% (inactive).

For the molecule `COc1ccc(-c2nnc(SCC(=O)Nc3cccc(SC)c3)n2C)cc1`, the activation is -10.6% (inactive).

In the case of `C[C@@H]1CN([C@H](C)CO)C(=O)c2c(c3ccccc3n2C)-c2ccccc2CO[C@H]1CN(C)S(=O)(=O)c1ccccc1F`, the activation is 1.72% (inactive).

Turning to `C[C@@H]1CN([C@H](C)CO)C(=O)c2cc(-c3cncnc3)cnc2O[C@@H]1CN(C)Cc1ccc(Oc2ccccc2)cc1`, the activation is 9.54% (inactive).

Turning to `O=C(c1ccccc1Br)N1CCN(c2ccc([N+](=O)[O-])c(NCc3cccnc3)c2)CC1`, the activation was 1.31% (inactive).

Turning to `C[C@@H]1CN([C@@H](C)CO)S(=O)(=O)c2ccc(C#CCC3CCCC3)cc2O[C@H]1CN(C)Cc1ccc(C(=O)O)cc1`, the activation was -0.35% (inactive).

In the case of `Cc1cccc(N(CC(=O)Nc2cccc([N+](=O)[O-])c2)S(C)(=O)=O)c1C`, the activation is -1.11% (inactive).

Take `C[C@H]1CN([C@@H](C)CO)C(=O)c2cc(C3=CCCC3)cnc2O[C@H]1CN(C)Cc1ccccc1C(=O)O`: the activation is 16.5% (inactive).

For the molecule `O=C(NCc1ccccn1)c1ccccc1C(=O)c1ccccc1`, the activation was -9.74% (inactive).

In the case of `CCCNC(=O)C[C@H]1C[C@@H]2c3cc(NS(=O)(=O)c4cccc(OC)c4)ccc3O[C@@H]2[C@@H](CO)O1`, the activation was 9.83% (inactive).

As for `COC(=O)c1c(NC(=S)Nc2ccc(OC)cc2[N+](=O)[O-])sc2c1CCC(C)C2` (stereo unspecified), the activation is 4.27% (inactive).

Take `Cc1cc(C)c(C)c(Oc2coc3cc(OCC(=O)Nc4ccccc4Cl)ccc3c2=O)c1`: the activation is -8.1% (inactive).

Turning to `CS(=O)(=O)N(CC(=O)Nc1cc(C(F)(F)F)ccc1Cl)c1ccccc1Br`, the activation is -13.9% (inactive).

In the case of `CC(C)c1cnc(NC(=O)Cc2ccccc2)s1`, the activation is 118% (active).

Take `CN(C)c1ccc(NC(=O)CSc2nc3c(c(C(F)(F)F)c2C#N)CCCCCC3)cc1`: the activation is -6.67% (inactive).

In the case of `Cc1cc(=O)oc2cc(OC(C)C(=O)Nc3ccc(Cl)c(C(F)(F)F)c3)ccc12` (stereo unspecified), the activation was 0.711% (inactive).

For `Cc1cc(C)c2oc(-c3cccc(NC(=O)COc4ccc(Br)cc4)c3C)nc2c1`, the activation was -29.6% (inactive).

Consider `C[C@@H]1CN([C@H](C)CO)C(=O)c2c(c3ccccc3n2C)-c2ccccc2CO[C@@H]1CN(C)C(=O)Nc1ccccc1`, for which the activation was 10.9% (inactive).

Regarding `C[C@H](CO)N1C[C@H](C)[C@H](CN(C)C(=O)c2cnccn2)Oc2cc(C3=CCCC3)ccc2S1(=O)=O`, the activation is 3.46% (inactive).

As to `Cc1ccc(NC(=O)CCCN2C(=O)c3ccccc3C2=O)cc1`, the activation is 11.8% (inactive).

Regarding `Cc1cccc(NC(=O)CSc2nc3c(cc2C#N)CCCCC3)c1`, the activation was 90.8% (active).

For the molecule `O=C(CSc1ncnc2sc3c(c12)CCCC3)Nc1ccc(F)c(Cl)c1`, the activation was 0.113% (inactive).

Regarding `COCC#Cc1ccc2c(c1)O[C@@H](CN(C)Cc1ccccn1)[C@@H](C)CN([C@@H](C)CO)S2(=O)=O`, the activation was 5.92% (inactive).

Regarding `CCOc1ccc(NC(=O)Cn2c(=O)n(-c3ccc(Cl)cc3)c(=O)c3c4c(sc32)CCC4)cc1`, the activation is -5.81% (inactive).

`COc1ccc(NC(=O)C(=O)NCC(=O)Nc2cccc(C(F)(F)F)c2)cc1`: the activation was 3.32% (inactive).

As to `CCCNC(=O)N(C)C[C@H]1Oc2ncc(-c3ccccc3F)cc2C(=O)N([C@@H](C)CO)C[C@H]1C`, the activation was 1.17% (inactive).
